# Results from PubChem BioAssay (NCATS).
# Inconclusive results are not listed. The source made the active and inactive calls. Unless noted, calls follow the shape of the dose curve; as a rule, active = well fitted curve in the direction sought with a large enough effect; inconclusive = small, poorly fitted or top-dose-only effect, or another doubt; inactive = no such curve, though single readings can be large; an effect the other way counts as inactive or inconclusive.
# Assays:
# [1] = target: Cytochrome P450 3A4 (Homo sapiens) (UniProt P08684); experiment: qHTS Assay for Activators of Cytochrome P450 3A4 (AID 885); also: nearly all actives have a fitted effect of over 65% in size
# Chain of Cytochrome P450 3A4 (Homo sapiens) (P08684 whole entry, looked up): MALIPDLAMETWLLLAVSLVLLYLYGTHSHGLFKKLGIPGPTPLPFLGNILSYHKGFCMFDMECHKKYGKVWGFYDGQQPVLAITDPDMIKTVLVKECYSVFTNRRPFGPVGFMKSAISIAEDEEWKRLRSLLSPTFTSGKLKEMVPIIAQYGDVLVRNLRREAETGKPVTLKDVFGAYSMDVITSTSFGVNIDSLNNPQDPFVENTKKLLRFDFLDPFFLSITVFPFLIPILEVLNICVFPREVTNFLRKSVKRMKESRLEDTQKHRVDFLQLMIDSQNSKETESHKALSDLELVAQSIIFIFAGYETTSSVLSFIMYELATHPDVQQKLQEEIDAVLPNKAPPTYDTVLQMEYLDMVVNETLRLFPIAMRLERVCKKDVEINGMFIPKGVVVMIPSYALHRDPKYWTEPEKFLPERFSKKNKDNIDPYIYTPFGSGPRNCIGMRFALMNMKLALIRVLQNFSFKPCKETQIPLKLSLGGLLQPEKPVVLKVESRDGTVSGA
# Summary of the method: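 Human CYP3A4 (20 nM) with Luciferin-PPXE at 25 uM (its KM) in 200 mM KPO4; 10 min compound preincubation, then NADPH regeneration and 60 min reaction at RT. Luciferin read by luminescence; normalized to 57 uM ketoconazole full inhibition.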
# [2] = Confirmation and Secondary Assay for Modulators of Hemoglobin Beta Chain Splicing at IVS2 654 locus (AID 910);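 also: HeLa cells stably carrying EGFP split by mutant beta-globin IVS2-654 intron; % of control where 0% means no effect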
# Summary of the method: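 HeLa cells stably expressing EGFP interrupted by β-globin IVS2-654 intron, seeded overnight in Opti-MEM/2% FCS, then treated 2 days at 37 °C. Restored splicing read as total peak GFP intensity per well by laser scanning cytometry (488 nm excitation, 500–520 nm emission); 500 nM antisense PNA as control.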
# [3] = Confirmation and Secondary Assay for Modulators of Hemoglobin Beta Chain Splicing at IVS2 705 locus (AID 930);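 also: HeLa cells stably expressing the EGFP-705 splicing reporter; GFP fluorescence per well restored by corrected splicing of the IVS2-705 intron in EGFP; % of control where 0% means no effect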
# Summary of the method: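 Per-well GFP, captured at 1 x 8 µm resolution with 488 nm excitation, served as the read-out for HeLa EGFP-705 cells incubated 2 days with test compound versus DMSO.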
# [4] = qHTS Assay for Lipid Storage Modulators (AID 1519; calls by dose curve; as to activity change, negative = inhibition: % is scaled to controls: 0 for no effect and ±100 for the full control effect); settings: Drosophila S3 cells, BODIPY lipid droplet/cell ratio, laser cytometry, cells loaded with oleic acid; for activity change, negative = inhibition: at 57.5 µM (top of the series)
# Summary of the method: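 Cells seeded at 5,000 per well were treated with compounds over a concentration series and loaded with oleic acid (400 uM, as added). Lipid droplet fluorescence (488 nm excitation, 500-530 nm channel) was read by laser-scanning cytometry and normalized to 20 uM Triacsin C.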
# [5] = measured here: cell count channel max response
# [6] = measured here: lipid channel max response
Compound,Potency [1],Potency [2],Potency [3],"activity change, negative = inhibition [4]","max response [4, 5] [%]","max response [4, 6] [%]"
CC(=O)OCC1=C(C(=O)O)N2C(=O)C(NC(=O)Cc3cccs3)C2SC1 (stereo not drawn),inactive,inactive,inactive,9.08% (inactive),8.85,22
CC(C)c1ccc2c(c1)CCC1C(C)(C(N)=O)CCCC21C (stereo not drawn),inactive,inactive,inactive,-15.9% (inactive),-2.05,-18.2
O=C(/C=C/c1ccccc1)c1ccc(O)cc1O,inactive,inactive,inactive,-11.9% (inactive),1.3,-11.1
CC(=O)OCC1OC(Oc2cc(OC(C)=O)c3c(=O)cc(-c4ccc(OC(C)=O)cc4)oc3c2)[C@@H](OC(C)=O)C(OC(C)=O)C1OC(C)=O (stereo partly drawn),inactive,inactive,inactive,-3.32% (inactive),-1.21,-5.92
C#CCCCCCCCCCCCc1ccco1,inactive,inactive,inactive,2.25% (inactive),8.94,11.4
C=CCCCCCCCCCCC/C=C/C(O)COC(C)=O (stereo not drawn),inactive,inactive,inactive,8.71% (inactive),8.46,19.5
CC1OC(OCC2OC(Oc3c(-c4ccc(O)c(O)c4)oc4cc(O)cc(O)c4c3=O)C(O)C(O)C2O)[C@@H](O)C(O)C1O (stereo partly drawn),,inactive,inactive,4.3% (inactive),4.35,10.1
COc1cc(O)c(C(=O)c2ccccc2)cc1O,inactive,inactive,inactive,2.59% (inactive),7.29,11.7
CC(CN(C)C)CN1c2ccccc2Sc2ccccc21 (stereo not drawn),,inactive,inactive,6.07% (inactive),-0.564,10.9
COc1cc(O)cc(/C=C/c2ccccc2)c1,inactive,inactive,inactive,5.85% (inactive),-8.15,-0.333
CCC(C)C(=O)OC1CC(C)C=C2C=CC(C)C(CCC3CC(O)CC(=O)O3)C21 (stereo not drawn),,inactive,inactive,5.56% (inactive),0.727,5.38
CC(=O)Oc1cc2c(c(C)c1OC(C)=O)CC=C1[C@]3(C)CC[C@]4(C)CC[C@@](C)(C(=O)O)CC4[C@]3(C)CC[C@]12C (stereo partly drawn),inactive,inactive,inactive,-5.08% (inactive),-7.33,-12.4
NC(C(=O)NC1C(=O)N2C(C(=O)O)=C(Cl)CSC12)c1ccccc1 (stereo not drawn),inactive,inactive,inactive,8.35% (inactive),18.8,24.9
CCCCCc1c2c(cc(O)c1C(=O)O)OC(=O)c1c(cc(OC)cc1C(=O)CCCC)O2,inactive,inactive,inactive,7.58% (inactive),12.3,21.9
CC1=C(C(=O)O)N2C(=O)C(NC(=O)C(N)c3ccccc3)C2SC1 (stereo not drawn),,inactive,inactive,9.95% (inactive),9.88,24.8
O=c1c(O)c(-c2ccccc2)oc2ccccc12,inactive,inactive,inactive,0.0192% (inactive),-10,-11.2
CC(=O)OC1CC[C@@]2(C)C3CC(=O)[C@]4(C)C(C(C)=O)=CCC4C3CC[C@H]2C1 (stereo partly drawn),,inactive,inactive,-12.8% (inactive),4.87,-10
CCCCC(=O)O[C@@]1(C(=O)CO)C(C)CC2C3CCC4=CC(=O)C=C[C@@]4(C)[C@]3(F)C(O)C[C@]21C (stereo partly drawn),inactive,inactive,inactive,-6.08% (inactive),9.88,7.08
O=C(/C=C(\O)c1ccccc1)c1ccccc1O,inactive,inactive,inactive,-15.7% (inactive),-12.9,-24.5
CC(=O)OC1CCC2(C)C3=C(CCC2C1(C)C)[C@]1(C)CCC(C(C)CCC=C(C)C)[C@]1(C)CC3 (stereo partly drawn),inactive,inactive,inactive,-0.993% (inactive),20.7,23.4
CC(C)c1c(O)ccc2c1CCC1[C@@](C)(C=O)CCC[C@@]21C (stereo partly drawn),inactive,inactive,inactive,-2.8% (inactive),1.05,-0.0657
C#CCCCCCCCCCCCC(O)CC(O)CO (stereo not drawn),inactive,inactive,inactive,15.6% (inactive),3.34,18.3
C=CC(C1=CC(=O)C(OC)=CC1=O)c1ccc(O)cc1 (stereo not drawn),inactive,inactive,inactive,12.9% (inactive),1.65,16.7
